According to PubChem BioAssay (EPA / NIEHS):
Records with an inconclusive call do not appear. Calls of active or inactive are those of the source. How the source made its calls, unless noted: active means hit-call score of the fitted dose curve at least 0.9, where 1 is the maximum; inconclusive means response in the unintended direction; inactive means score below 0.9.

Assays:
[1] = TOX21_p53_BLA_p2_viability: Viability Assessment in the Tox21 HCT-116 p53 Agonism Beta-lactamase Assay, Phase 2 (AID 2283591);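 further: actives lower the ATP signal meaning cytotoxicity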
In short: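 HCT-116 p53-bla cells (4000/well) rested 5 h at 37C, then received compounds in DMSO (217-fold dilution) for 16 h at 37C, 5% CO2. After the CCF4 read, CellTiter-Glo was added; ATP luminescence was read after 30 min at room temperature.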

[2] = target: Cellular tumor antigen p53 (Homo sapiens) (UniProt P04637); experiment: TOX21_p53_BLA_p2_ratio: Tox21 HCT-116 p53 Agonism Beta-lactamase Assay, Ratio, Phase 2 (AID 2283592)
Cellular tumor antigen p53 (Homo sapiens), sequence (P04637 whole entry, looked up): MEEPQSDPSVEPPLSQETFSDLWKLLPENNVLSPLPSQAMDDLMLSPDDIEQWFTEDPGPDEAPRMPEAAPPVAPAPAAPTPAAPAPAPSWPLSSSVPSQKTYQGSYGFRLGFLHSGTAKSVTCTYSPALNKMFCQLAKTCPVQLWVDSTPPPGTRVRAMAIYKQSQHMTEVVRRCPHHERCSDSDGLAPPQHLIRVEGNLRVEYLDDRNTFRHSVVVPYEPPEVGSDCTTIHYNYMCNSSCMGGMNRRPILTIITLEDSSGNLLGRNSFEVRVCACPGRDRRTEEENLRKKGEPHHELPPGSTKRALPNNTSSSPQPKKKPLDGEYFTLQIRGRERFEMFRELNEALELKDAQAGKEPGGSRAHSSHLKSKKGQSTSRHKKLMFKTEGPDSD
In short: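 First, HCT116 reporter cells settle for 5 h at 37C. Next, DMSO compound solutions are pinned in (217-fold dilution) and left 16 h. Finally, CCF4-AM substrate is loaded 2 h at room temperature and the 460/530 nm ratio read.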

[3] = TOX21_p53_BLA_p3_viability: Viability Assessment in the Tox21 HCT-116 p53 Agonism Beta-lactamase Assay, Phase 3 (AID 2283593);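 further: cells exposed to compound for 16 h before reading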
In short: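 HCT-116 cells (4000/well) rested 5 h at 37C, then got DMSO compounds by pin tool (217-fold dilution) for 16 h at 37C, 5% CO2. After the bla read, CellTiter-Glo was added and luminescence read at 30 min, room temperature.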

[4] = target: Cellular tumor antigen p53 (Homo sapiens) (UniProt P04637); experiment: TOX21_p53_BLA_p3_ratio: Tox21 HCT-116 p53 Agonism Beta-lactamase Assay, Ratio, Phase 3 (AID 2283596)
In short: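 Cells were seeded at 4000/well, rested 5 h at 37C, then dosed with DMSO compound solutions (217-fold dilution) for 16 h. CCF4-AM substrate was loaded for 2 h at room temperature, and the 460/530 nm emission ratio was fitted for gain of signal versus DMSO.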

[5] = TOX21_p53_BLA_p4_viability: Viability Assessment in the Tox21 HCT-116 p53 Agonism Beta-lactamase Assay, Phase 4 (AID 2283597);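 further: hits lower the luminescence signal meaning cytotoxicity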
In short: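 4000 HCT116 cells per well; 5 h attachment; compounds from DMSO, 217-fold dilution; 16 h at 37C. Then CCF4-AM, 2 h RT, followed by CellTiter-Glo, 30 min RT, luminescence. Decrease = cytotoxicity.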

[6] = target: Cellular tumor antigen p53 (Homo sapiens) (UniProt P04637); experiment: TOX21_p53_BLA_p4_ratio: Tox21 HCT-116 p53 Agonism Beta-lactamase Assay, Ratio, Phase 4 (AID 2283601)
In short: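 HCT116 cells carrying an inducible beta-lactamase reporter were plated at 4000 cells/well, rested 5 h, then exposed to compounds in DMSO (217-fold dilution) for 16 h at 37C. CCF4-AM substrate was loaded 2 h at room temperature; 460/530 nm emission ratio scored gain-of-signal versus DMSO.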

[7] = target: Cellular tumor antigen p53 (Homo sapiens) (UniProt P04637); experiment: TOX21_p53_BLA_p5_ratio: Tox21 HCT-116 p53 Agonism Beta-lactamase Assay, Ratio, Phase 5 (AID 2283599)
In short: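 HCT-116 cells carrying a p53-inducible beta-lactamase reporter were seeded at 4000 cells/well and dosed after 5 h with compound in DMSO (217-fold dilution). After 16 h at 37C, CCF4-AM substrate was added for 2 h, and the 460/530 nm emission ratio was scored as gain-of-signal versus DMSO.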

[8] = TOX21_p53_BLA_p5_viability: Viability Assessment in the Tox21 HCT-116 p53 Agonism Beta-lactamase Assay, Phase 5 (AID 2283600)
In short: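 Decreased CellTiter-Glo luminescence denotes lost viability. Exposure: 16 h at 37C, 5% CO2, with compounds from DMSO stocks diluted 217-fold in wells of 4000 cells.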

[9] = CCTE_Harrill_HTTr_Viability_MCF7: CCTE's 6-hour Cell Viability Assessment for the High-Throughput Transcriptomics (HTTr) Platform, in MCF-7 cells cultured in DMEM + 10% fetal bovine serum, Harrill Lab (AID 2284010; active means hit-call score of the fitted dose curve at least 0.9, where 1 is the maximum; inactive means score below 0.9)
In short: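 Eight-point concentration series, six-hour exposure. Propidium iodide exclusion imaged to assess membrane integrity as a cytotoxicity readout; bidirectional fitting was done with DMSO as negative control and activity baseline.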

[10] = CCTE_Harrill_HTTr_Apoptosis_MCF7: CCTE's 6-hour Apoptosis Assessment for the High-Throughput Transcriptomics (HTTr) Platform, in MCF-7 cells cultured in DMEM + 10% fetal bovine serum, Harrill Lab (AID 2284011; active means hit-call score of the fitted dose curve at least 0.9, where 1 is the maximum; inactive means score below 0.9)
In short: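 MCF-7 cells in DMEM + 10% FBS exposed 6 h to chemicals over an eight-point dilution series. Caspase-3/7 activation imaged by high-content CellEvent Green staining; fitted bidirectionally versus DMSO.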

[11] = CCTE_Harrill_HTTr_CellCount_MCF7: CCTE's Cell Proliferation Assessment for the High-Throughput Transcriptomics (HTTr) Platform, Harrill Lab (AID 2284012);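 further: count of Hoechst-stained nuclei per well by high-content imaging in MCF-7 cells; cells exposed to compound for six hours; intended direction is loss of nuclei count meaning fewer cells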
In short: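 For this full-screen endpoint, MCF-7 cultures received eight compound dilutions for six hours. Well nuclei counts from Hoechst imaging were analyzed relative to DMSO.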

[12] = TOX21_PR_BLA_Followup_Agonist_viability: Viability Assessment in the Tox21 HEK293 Progesterone Receptor (PR) Agonism Beta-lactamase Follow-Up Assay (AID 2283935);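 further: signal loss means lower viability so actives are cytotoxic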
In short: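 Viability is read as CellTiter-Glo luminescence, where loss of signal indicates cytotoxicity. The cells are PR-UAS-bla HEK293T given compounds for 16 hr at 37C and 5% CO2, in the same wells used for the bla readout.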

[13] = TOX21_PR_BLA_Followup_Antagonist_viability: Viability Assessment in the Tox21 HEK293 Progesterone Receptor (PR) Antagonism Beta-lactamase Follow-Up Assay (AID 2283936);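 further: cells exposed to compound with R5020 agonist for 16 h; hits lower the luminescence signal meaning cytotoxicity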
In short: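 PR-UAS-bla HEK293T cells in medium with 2% charcoal-stripped FBS were treated with compounds plus R5020 for 16 hr at 37C. After the beta-lactamase read, CellTiter-Glo was added to the same wells and luminescence read after 30 min at room temperature.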

PGR (gene 5241) = PGR (gene 5241) (UniProt P06401); experiment: TOX21_PR_LUC_Followup_Antagonist: Tox21 HEK293 Progesterone Receptor (PR) Antagonism Luciferase Follow-Up Assay (AID 2283938);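 further: curve fitted upward as signal gain over DMSO baseline despite antagonist label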
PGR (gene 5241), sequence (P06401 whole entry, looked up): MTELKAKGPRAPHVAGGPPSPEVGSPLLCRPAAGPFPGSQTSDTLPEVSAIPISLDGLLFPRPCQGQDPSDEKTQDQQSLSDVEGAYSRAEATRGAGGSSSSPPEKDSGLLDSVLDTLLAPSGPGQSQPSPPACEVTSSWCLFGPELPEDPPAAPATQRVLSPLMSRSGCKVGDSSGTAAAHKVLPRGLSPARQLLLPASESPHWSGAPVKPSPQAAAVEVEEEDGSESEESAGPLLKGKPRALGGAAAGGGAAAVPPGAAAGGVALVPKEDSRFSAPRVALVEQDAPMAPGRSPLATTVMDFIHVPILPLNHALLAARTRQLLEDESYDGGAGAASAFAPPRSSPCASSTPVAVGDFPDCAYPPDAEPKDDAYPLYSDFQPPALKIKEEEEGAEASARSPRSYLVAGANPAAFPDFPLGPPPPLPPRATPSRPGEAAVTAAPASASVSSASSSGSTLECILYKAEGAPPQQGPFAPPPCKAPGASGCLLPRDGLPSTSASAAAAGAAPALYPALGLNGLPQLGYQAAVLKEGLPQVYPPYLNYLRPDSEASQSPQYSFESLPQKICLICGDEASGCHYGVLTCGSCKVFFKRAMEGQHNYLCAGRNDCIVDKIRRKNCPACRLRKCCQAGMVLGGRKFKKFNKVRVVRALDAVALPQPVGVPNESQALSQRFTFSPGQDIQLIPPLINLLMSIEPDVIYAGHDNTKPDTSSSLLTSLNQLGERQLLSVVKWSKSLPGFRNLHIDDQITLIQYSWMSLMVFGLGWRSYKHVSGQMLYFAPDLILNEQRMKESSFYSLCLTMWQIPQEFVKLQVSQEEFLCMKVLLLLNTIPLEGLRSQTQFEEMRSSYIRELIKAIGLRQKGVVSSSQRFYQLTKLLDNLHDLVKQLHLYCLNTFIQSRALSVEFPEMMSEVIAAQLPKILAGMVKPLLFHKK
In short: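 HEK293-PR-A-luc cells, 3,000/well, preincubated 5 h at 37C before compound addition in DMSO; 16 h compound exposure at 37C. ONE-Glo luciferase luminescence read after 30 min at room temperature, fitted relative to DMSO baseline.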

[14] = TOX21_PR_LUC_Followup_Antagonist_viability: Viability Assessment in the Tox21 HEK293 Progesterone Receptor (PR) Antagonism Luciferase Follow-Up Assay (AID 2283940)
In short: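 Loss of CellTiter-Glo ATP signal indicates cytotoxicity in HEK293-PR-A-luc cells grown in 10% charcoal-stripped FBS medium, seeded 3,000 per well and incubated 16 h with compound at 37C.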

Measured: outcome

O=C(CO)[C@@H](O)[C@H](O)[C@H](O)CO
inactive: [1] | [2] | [3] | [4] | [5] | [6]

CN(C)CCc1c[nH]c2ccc(CS(=O)(=O)N3CCCC3)cc12
inactive: [1] | [2] | [3] | [4] | [5] | [6]

CCCNC(C)C(=O)Nc1ccccc1C (stereo not drawn)
inactive: [1] | [2] | [3] | [4] | [7]

CCn1cc(C(=O)O)c(=O)c2cc3c(cc21)OCO3
not listed: [7] | [12] | [13] | PGR (gene 5241) | [14]
inactive: all other assays above

O=c1n(CCCN2CCN(c3cccc(Cl)c3)CC2)nc2ccccn12
not listed: [7] | [12] | [13] | PGR (gene 5241) | [14]
inactive: all other assays above

CCCCN1CCCC1C(=O)Nc1c(C)cc(C)cc1C (stereo not drawn)
not listed: [7] | [9] | [10] | [11]
inactive: all other assays above

Cc1ccccc1C#N
inactive: [1] | [2] | [3] | [4] | [7]
